Results published in PubChem BioAssay (NCATS).
Results filed as inconclusive are left out. A number with no mark means an inactive call. Calls come from the whole dose curve; as a rule, active = well fitted curve in the direction sought with a large enough effect; inconclusive = small, poorly fitted or top-dose-only effect, or another doubt; inactive = no such curve, though single readings can be large or run the other way.

experiment: qHTS Assay for Identifying Gametocytocidal Compounds (AID 743244);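 note: actives lower the fluorescent signal which means gametocytes are killed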; settings: P. falciparum 3D7 stage III-V gametocytes, alamarBlue, 72 h; max response: stronger effect = lower value
Procedure, shortened: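 P. falciparum 3D7 stage III–V gametocytes (20,000 cells/well) were exposed to compounds for 72 h at 37 °C, 5% CO2. AlamarBlue was then added for 24 h; decreased resorufin fluorescence (Ex 525/Em 598 nm) indicated loss of viability.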
% is set by controls: 0 for no effect and ±100 for the full control effect.

SMILES | max response
CO[C@@]1(NC(=O)C(C(=O)O)c2ccc(O)cc2)C(=O)N2C(C(=O)O)=C(CSc3nnnn3C)CO[C@@H]21 (stereo partly drawn) | 2.23%
C/C=C/C(=O)N(CC)c1ccccc1C | 21.1%
CCCCCOC(=O)Nc1nc(=O)n([C@@H]2O[C@H](C)[C@@H](O)[C@H]2O)cc1F | 5.02%
CCCCCCCCCCOc1cc2c(=O)c(C(=O)OCC)c[nH]c2cc1OCC | -3.15%
CC1(C)[C@@H](OC(=O)CCC(=O)O)CC[C@]2(C)[C@H]3C(=O)C=C4[C@@H]5C[C@@](C)(C(=O)O)CC[C@]5(C)CC[C@@]4(C)[C@]3(C)CC[C@@H]12 | -6.25%
CC(=O)N[C@H]1[C@H]([C@H](O)[C@H](O)CO)OC(C(=O)O)=C[C@@H]1N=C(N)N | 5.37%
O=C(/C=C/c1ccc(O)c(O)c1)O[C@@H]1C[C@@](OC(=O)/C=C/c2ccc(O)c(O)c2)(C(=O)O)C[C@@H](O)[C@@H]1O | 3.41%
CN[C@@H]1[C@H](O)[C@H](NC)[C@H]2O[C@@]3(O)C(=O)C[C@@H](C)O[C@H]3O[C@@H]2[C@H]1O | 2.93%
